Our source for the Inhibition values is ChEMBL document CHEMBL4296182, “CO-ADD screening of NIH NCI Diversity Set V”.

For part of these data: Entries with a potency or affinity are not part of this list.

One test deals with Staphylococcus aureus. The test is described as follows: Antibacterial activity against Staphylococcus aureus MRSA ATCC 43300 (CO-ADD:GP_020); MIC in CAMBH media using NBS plates, by Resazurin F(560/590). The test is classed as functional. As to conditions: Concentration 20 uM, ASSAY_TEST Inhibition of Bacterial Growth, detection method Resazurin, Fluorescence (ex560/em590), MEDIA CAMHB, plate type 384well, CORNING #3640, time 18 hr. In general terms: Resazurin is reduced to fluorescent resorufin, in cell work by metabolically active cells.

The subject of the next test is Acinetobacter baumannii. The experiment in a line: Antibacterial activity against Acinetobacter baumannii ATCC 19606 (CO-ADD:GN_034); MIC in CAMBH media using NBS plates, by Resazurin F(560/590). It is filed as functional. The conditions noted are these: Concentration 20 uM, ASSAY_TEST Inhibition of Bacterial Growth, detection method Resazurin, Fluorescence (ex560/em590), MEDIA CAMHB, plate type 384well, CORNING #3640, time 18 hr.

The test system of the next test is Escherichia coli. The test is described as follows: Antibacterial activity against Escherichia coli ATCC 25922 (CO-ADD:GN_001); MIC in CAMBH media using NBS plates, by Resazurin F(560/590). The test is classed as functional. As to conditions: Concentration 20 uM, ASSAY_TEST Inhibition of Bacterial Growth, detection method Resazurin, Fluorescence (ex560/em590), MEDIA CAMHB, plate type 384well, CORNING #3640, time 18 hr.

Another test concerns Klebsiella pneumoniae. As to conditions: Concentration 20 uM; ASSAY_TEST Inhibition of Bacterial Growth; detection method Absorption (OD600); MEDIA CAMHB; plate type 384well; NBS; CORNING #3640; time 18 hr.
The next test has as its system Candida albicans. As to conditions: 20 µM.
The next test has as its system Cryptococcus neoformans. As to conditions: Concentration 20 uM; ASSAY_TEST Inhibition of Fungal Growth; detection method Resazurin; Absorption (OD600-OD570); plate type 384well; NBS; CORNING #3640.

Broadly, the Inhibition is the change of the read-out against control, counted positive when it falls. For the molecule `Cc1ccc(NC(=O)Nc2nc3ccccc3s2)cc1NC(=O)Nc1nc2ccccc2s1`, the Inhibition in the test with Staphylococcus aureus is -1.63%; in the test on Acinetobacter baumannii, -10.02%; with Escherichia coli, 17.87%; with Klebsiella pneumoniae, 8.92%; with Candida albicans it was -2.38%; in the test on Cryptococcus neoformans, -1.68%.
In the case of `CCCCCc1cc(O)nc(S)n1`, the Inhibition in the test on Staphylococcus aureus is 5.4%; in the test with Acinetobacter baumannii it was -7.23%; in the test on Escherichia coli, 3.05%; in the test with Klebsiella pneumoniae, 2.8%; with Candida albicans, 1.05%; with Cryptococcus neoformans it was -4.11%.
Consider `Cc1ccc(/N=N/c2ccc(C)cc2NC(=O)Nc2ccccc2F)cc1`, for which the Inhibition with Staphylococcus aureus was found to be 3.8%; with Acinetobacter baumannii it was 6.73%; in the test with Escherichia coli, 1.93%; in the test on Klebsiella pneumoniae, 9.05%; in the test on Candida albicans, 6.78%; in the test with Cryptococcus neoformans it was 3.6%.
On to `Clc1nnc2c3ccccc3ccn12`, for which the Inhibition in the test on Staphylococcus aureus is -3.22%; in the test on Acinetobacter baumannii it was 2.03%; in the test on Escherichia coli it was 3.3%; with Klebsiella pneumoniae, 8.71%; in the test with Candida albicans, 1.01%; with Cryptococcus neoformans, -9.43%.
As to `S=c1c2nc[nH]c2ncn1CCSC1=NC=NC2=NC=NC21` (centres undefined), the Inhibition with Staphylococcus aureus was 4.54%; with Acinetobacter baumannii it was -14.19%; in the test with Escherichia coli it was 7.44%; with Klebsiella pneumoniae, 7.27%; with Candida albicans, 5.38%; in the test on Cryptococcus neoformans it was -9.8%.
Regarding `COc1ccc(/N=C\c2c(O)ccc3c2oc2cc(Cl)c(O)c(Cl)c23)cc1`, the Inhibition was -3.23% in the test on Staphylococcus aureus; 0.5% with Acinetobacter baumannii; -4.89% with Escherichia coli; 17.64% in the test with Klebsiella pneumoniae; 2.89% in the test with Candida albicans; -10.03% with Cryptococcus neoformans.
Turning to `CC(=O)NCC(O)c1ccc([N+](=O)[O-])cc1` (centres undefined), the Inhibition is 9.36% in the test on Staphylococcus aureus; -9% in the test with Acinetobacter baumannii; 7.49% with Escherichia coli; 22.16% in the test on Klebsiella pneumoniae; 1.24% with Candida albicans; 2.12% in the test with Cryptococcus neoformans.
As to `N#C/C(=C\c1cccnc1)c1ccc(Br)cc1`, the Inhibition was -11.66% with Staphylococcus aureus; -1.77% in the test with Acinetobacter baumannii; -11.06% in the test with Escherichia coli; 8.56% with Klebsiella pneumoniae; 35.8% with Candida albicans; -4.26% in the test with Cryptococcus neoformans.
As for `O=C(O)c1cnn2c(S)ncnc12`, the Inhibition with Staphylococcus aureus is 16.65%; in the test on Acinetobacter baumannii it was -14.23%; in the test with Escherichia coli it was 9.48%; with Klebsiella pneumoniae it was 8.17%; in the test on Candida albicans, -0.99%; with Cryptococcus neoformans it was -3.32%.
`CCOC(=O)/C(=N\O)C1=CSC2=NNC(C)(C)N12`: the Inhibition is 3.63% with Staphylococcus aureus; -13.67% with Acinetobacter baumannii; 6.92% with Escherichia coli; 9.3% in the test with Klebsiella pneumoniae; 5.91% in the test on Candida albicans; -6.65% in the test with Cryptococcus neoformans.
Consider `O=c1cc(-c2ccccc2)[nH]c2cc(-c3ccco3)nn12`, for which the Inhibition with Staphylococcus aureus was 0.84%; in the test with Acinetobacter baumannii, -12.67%; with Escherichia coli, 11.9%; in the test with Klebsiella pneumoniae, 14.24%; in the test with Candida albicans, -0.13%; in the test with Cryptococcus neoformans it was -17.18%.
For `NC(=O)NC(=O)c1nccnc1C(=O)O`, the Inhibition in the test with Staphylococcus aureus was 4.42%; in the test with Acinetobacter baumannii, -16.67%; in the test with Escherichia coli, 10.6%; in the test on Klebsiella pneumoniae, 1.89%; in the test with Candida albicans it was 0.76%; with Cryptococcus neoformans it was -7.91%.
Regarding `CC(C)c1nc2c(=O)n(C)c(=O)n(C)c2[nH]1`, the Inhibition is 10.47% in the test on Staphylococcus aureus; -19.52% in the test on Acinetobacter baumannii; 12.69% in the test on Escherichia coli; -1.01% in the test on Klebsiella pneumoniae; -1.8% with Candida albicans; -13.14% in the test on Cryptococcus neoformans.
With `COc1ccc2c3c([nH]c2c1)[C@H]1C[C@H]2[C@H](C[C@@H](O)[C@H](OC)[C@H]2C(=O)O)CN1CC3`, the Inhibition was 6.35% with Staphylococcus aureus; 2.79% in the test with Acinetobacter baumannii; -2.06% in the test with Escherichia coli; 4.58% in the test on Klebsiella pneumoniae; -1.6% with Candida albicans; -3.05% in the test with Cryptococcus neoformans.
In the case of `Nc1ccc2c(c1)nnn2-c1ccccc1`, the Inhibition was 10.19% in the test with Staphylococcus aureus; -3.79% with Acinetobacter baumannii; 12.06% with Escherichia coli; -7.86% in the test with Klebsiella pneumoniae; -4.43% in the test with Candida albicans; -12.32% in the test on Cryptococcus neoformans.
For the molecule `Nc1nc(=S)ss1`, the Inhibition in the test on Staphylococcus aureus is 5.79%; in the test with Acinetobacter baumannii, -17.7%; in the test with Escherichia coli, 2.29%; with Klebsiella pneumoniae, 13.54%; in the test on Candida albicans, 3.85%; in the test with Cryptococcus neoformans, -5.25%.
Consider `Cc1ccccc1OCC(O)CN1CCN(c2ccc(Cl)cc2)CC1` (centres undefined), for which the Inhibition in the test with Staphylococcus aureus is 16.79%; with Acinetobacter baumannii it was 7.24%; in the test on Escherichia coli it was 2.66%; with Klebsiella pneumoniae, 7.5%; with Candida albicans, 0.11%; with Cryptococcus neoformans, -12.08%.
`O=C1OCC/C1=C\NCCCCCCCCN/C=C1\CCOC1=O`: the Inhibition was -2.67% in the test with Staphylococcus aureus; 17.83% in the test with Acinetobacter baumannii; 3.41% in the test with Escherichia coli; 9.43% in the test with Klebsiella pneumoniae; 0.08% in the test on Candida albicans; -12.67% in the test on Cryptococcus neoformans.
For the molecule `O=C(COc1ccc([N+](=O)[O-])cc1Cl)N1CCOCC1`, the Inhibition with Staphylococcus aureus was 2.54%; with Acinetobacter baumannii it was 4.52%; in the test with Escherichia coli, 6.72%; in the test on Klebsiella pneumoniae, 6.01%; with Candida albicans, -1.21%; with Cryptococcus neoformans, -16.6%.
